Screens deposited in PubChem BioAssay by National Center for Advancing Translational Sciences (NCATS).
Compounds with a hit are over-represented: about 13% of the library has one in this group of screens.
HCMV inh: inhibitors of human cytomegalovirus | HFF cells, HCMV-luciferase reporter, 72 h; hits give low values | 410,000 tested, 4.5% active | activity change, negative = inhibition, % at 57.5 µM | AID 1259415; in the data active = activity change below about -60%; inconclusive = no clear call, values can overlap the other calls; inactive = above about -39%
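Two compound doses tested in HFFs infected with HCMV-luciferase, MOI 1 PFU/cell, 72 h at 37C. Lysate luminescence read with OneGlo; data normalized against buffer-only and 10uM Salinomycin inhibitor controls.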
Pf growth 48h: P. falciparum growth inhibition at 48 hours (one generation). Potency, µM (top dose mostly 28.7 µM), actives largely listed as inhibitors. AID 504832. 310,000 tested, 5.9% active. P. falciparum luciferase growth in erythrocytes, 48 h
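In quantitative HTS format, infected erythrocytes bearing luciferase-reporter parasites were treated for a single generation at 37 C. Luminescence after adding detection reagent served as the growth measure.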
HCV inh: blocks hepatitis C virus. AID 651820. 340,000 tested, 3.4% active. Huh7.5.1 HCVcc-Cre infection, luciferase reporter, 44 h. Potency, µM (doses to about 41.8 µM), usual class: inhibitors
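Infectious HCV cell culture screen: compound-treated cells (1,000/well, pre-plated 4 h) are infected with HCVcc-Cre at roughly 0.5 moi and grown 44 h. Infection is quantified by luciferase signal after 15 min substrate incubation at room temperature.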
Pf growth 96h: inhibits malaria parasite growth, 96 h; P. falciparum luciferase reporter growth, 96 h; Potency, µM (doses to about 28.7 µM), hits mostly inhibitors; 320,000 tested, 6.9% active; AID 504834
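Readout is luminescence from an integrated firefly luciferase in P. falciparum. Red cells, 2% hematocrit and 0.05% parasitemia final, were cultured with compound through two parasite generations (96 hours) at 37 C, 5% CO2.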
Numbers stand for hits; 0 = inactive; ? = inconclusive; - = no result given. Unless noted, calls come from the whole dose curve; as a rule, active = well fitted inhibition curve with a large enough effect; inconclusive = small, poorly fitted or top-dose-only effect, or another doubt; inactive = no such curve, though single readings can be large or run the other way.

SMILES	HCMV inh	Pf growth 48h	HCV inh	Pf growth 96h
COC(=O)c1c(C)oc(C)c1S(=O)(=O)NCc1ccco1	0	0	0	0
O=S1(=O)CC(N2CCCC2)CN1Cc1cn(Cc2ccc(C(F)(F)F)cc2)nn1 (stereo unspecified)	0	-	-	-
COc1ccc(C(CC(=O)Nc2ccc(OC)c(OC)c2)N2Cc3ccccc3C2=O)cc1 (stereo unspecified)	0	-	-	-
CCc1ccc(/C=C2\Oc3cc(OC(=O)N4CCOCC4)ccc3C2=O)cc1	0	?	0	10µM
COc1ccc(C[C@H]2CN3C(=NC[C@@H]3C(C)C)N2CCNC(=O)CCC2CCCCC2)cc1	0	?	0	4.7µM
O=C(c1cnc(N2CCN(c3ccccn3)CC2)c2ccccc12)N1CCN(c2cccc(Cl)c2)CC1	-94.1	9.28µM	5.01µM	0
Cc1[nH]n(-c2ccccc2)c(=O)c1C(=O)Nc1ccccc1	0	0	0	0
CCOc1ccc(CN2C(=O)c3ccccc3Sc3ccc(C(=O)NCc4ccc5c(c4)OCO5)cc32)cc1	0	-	-	-
Cc1ccccc1C(=O)Nc1ccnn1C1CCN(Cc2ccc(CO)o2)CC1	0	0	0	0
CCCCCCCN1C2=NCCCN2c2ccccc21	?	2.94µM	10µM	0
CC(=O)Nc1ccc(OCCC[n+]2ccccc2)cc1	0	0	0	0
CCCCOC(=O)c1ccc(NC(=S)NC(=O)c2ccco2)cc1	0	?	0	12µM
COc1ccc(C(=O)N/N=C(\C)c2ccc3c(c2)C2C=CCC2C(c2ccccc2)N3)cc1 (stereo unspecified)	-	1.04µM	0	0
CCN(CC)CCNc1ncnc2c1sc1nc(N3CCOCC3)c3c(c12)CCCC3	0	9.3µM	?	?
O=C(CNC(=O)c1cccc(S(=O)(=O)N2CCc3ccccc32)c1)Nc1ccccc1Br	-83	-	?	-
CCC(C(=O)Nc1cccc(OC)c1)n1nc(C)c2c(C)n(-c3ccccc3)nc2c1=O (stereo unspecified)	0	?	0	0
CCOc1ccccc1N1CCN(C(=O)c2ccc(S(=O)(=O)Nc3ccccc3)cc2)CC1	?	?	10µM	9.28µM
O=C(NC1CC(=O)N(c2ccc(Cl)cc2)C1)C(=O)c1c[nH]c2ccccc12 (stereo unspecified)	0	-	-	-
O=C(Nc1cc(-c2nc3ccccc3o2)ccc1Cl)c1ccc(Br)o1	0	-	-	-
Oc1ccc2c(c1)CCCC1(CCCO1)O2 (stereo unspecified)	0	-	-	-
Cc1ccc2nc(COc3ccccc3NC(=O)C(C)(C)C)cc(=O)n2c1	0	-	-	-
Cc1cc(-c2c(C)[nH]n(-c3ccccc3)c2=O)n[nH]1	0	0	0	?
CCN(CC)CCn1c(NC(=O)c2ccc(Cl)cc2)nc2ccccc21	0	-	?	3.7µM
COc1cc(C(=O)NC2CC(=O)N(c3cccc(F)c3)C2)cc(OC)c1OC (stereo unspecified)	0	-	-	-
CCCC(=O)NC(=S)Nc1cccc(Cl)c1N1CCCCC1	0	7.4µM	?	8.3µM
SMILES	HCMV inh	Pf growth 48h	HCV inh	Pf growth 96h
CC(=O)c1cccc(NC(=O)CSc2nc(=O)n(Cc3ccco3)c3c2CCC3)c1	0	-	-	-
CC1CN(c2ccc([N+](=O)[O-])c(NCCOc3ccccc3)c2)CCN1 (stereo unspecified)	0	?	10µM	0
COc1ccc(S(=O)(=O)N2c3ccc(F)cc3CCC2C)cc1 (stereo unspecified)	-78	-	0	-
COc1ccc(-c2noc(CSc3nnc(Cc4ccccc4)n3-c3ccc(Cl)cc3)n2)cc1	0	-	14µM	?
CCOC(=O)C1=C(c2ccccc2)NC(N)=NC1c1ccc(OCc2ccc(Cl)cc2)c(OC)c1 (stereo unspecified)	0	1.5µM	?	1.7µM
N#CCC(=O)Nc1ccc(C(=O)OCC(=O)NCCCc2ccccc2)cc1	?	0	0	1.17µM
COc1ccccc1-c1oc2ccccc2c1C#CCO	0	-	0	-
C=CCOC(=O)/C(=C/c1cccc2ccccc12)NC(=O)c1ccccc1	0	0	?	?
Oc1ccccc1-c1nc(NCc2ccco2)c2ccccc2n1	0	0	3.2µM	?
CCC(=O)c1ccc(OCC(O)CN(C)C2CCCCC2)cc1 (stereo unspecified)	0	0	?	0
CCN(CC)c1ccc(C(=O)OCC(=O)Nc2ccccc2-c2ccccc2)cc1	0	?	8.91µM	10.4µM
CNc1ccccc1C(C)(C)c1cc(-c2cccc(OC)c2)no1	-83	?	?	?
CN(C)c1ccc(CNC(=O)CN2C(=O)CCn3nc(-c4cn(C)c5ccccc45)cc32)cc1	0	-	-	-
COc1cc2c(cc1OC)C1O[C@](CCCCN3C(=O)c4ccccc4C3=O)(C2)OC2=C1C(=O)c1ccccc1C2=O	-	?	-	0.338µM
Cc1ccc(-n2nc3c(=O)n(CC(=O)NCCc4ccc(Cl)cc4)nc(C)c3c2C)cc1	?	0	?	0.93µM
O=C(Nc1nnc(S(=O)(=O)N2CCN(c3ccc(F)cc3)CC2)s1)c1ccc(Cl)cc1	0	-	-	-
Cc1cccc(C2c3[nH]c4ccccc4c3CCN2C(=O)c2cc(CC(C)C)[nH]c(=O)n2)n1 (stereo unspecified)	0	?	0	?
O=C(Nc1ccc(F)cc1)C1CCN(S(=O)(=O)c2ccc3[nH]c(=O)oc3c2)CC1	0	0	0	13µM
CCOc1ccc(-c2nc3c(s2)CCc2onc(-c4ccc(OC)cc4)c2-3)cc1	-60	-	0	-
O=c1c2cccc3c2c(nn1CN1CCOCC1)-c1ccccc1-3	-	0	?	?
CCC(=O)N1CC(=O)Nc2ccc(C)cc2C1c1ccc(F)cc1 (stereo unspecified)	0	-	-	-
CCOc1ccc(NC(=O)CSc2nnc(Cn3cnc([N+](=O)[O-])n3)n2CC)cc1	-67	0	0	0
O=C(c1cc(-c2cccnc2)nc2ccc(Cl)cc12)N1CCN(S(=O)(=O)c2cccs2)CC1	0	0	?	0
O=C(NCc1ccco1)c1ccc2c(c1)N(Cc1ccccc1)C(=O)c1ccccc1S2	0	-	-	-
O=C(CS(=O)(=O)c1cccc2nsnc12)NCc1ccccc1Cl	0	-	-	-
SMILES	HCMV inh	Pf growth 48h	HCV inh	Pf growth 96h
COc1ccc(-c2noc(N3CCC(C(=O)Nc4cccc(OC)c4)CC3)n2)cc1	0	?	22.4µM	0
COCCCNC(=O)c1cc(-c2ccc(OC)cc2)nc2n[nH]c(-c3ccc(Cl)cc3)c12	0	-	-	-
O=C(Nc1ccc2oc(-c3ccc4ccccc4c3)nc2c1)c1cccc(Cl)c1Cl	0	-	-	-
CC(=O)Nc1ccc(OCC(O)Cn2nc(C)c(C(C)=O)c2C)cc1 (stereo unspecified)	0	0	0	-
COc1cccc(/C=C2\SC(=S)N(CCC(=O)Nc3ccc(O)cc3)C2=O)c1	0	0	?	?
CN(C)C1(CNC(=O)COc2ccc(C(C)(C)C)cc2)CCCCC1	0	-	-	-
COc1ccccc1/C=C1\SC(=S)N(CCC(=O)N2CCN(C)CC2)C1=O	?	11.7µM	0	0
COC(F)(F)C(Cl)Cl	-	0	-	0
S=C(Nc1ccc(Cl)cc1)NC1CC2CCCC(C1)N2C1CC1 (stereo unspecified)	0	10µM	0	10µM
Cc1cc(/C=C2\SC(=Nc3ccc(F)cc3)NC2=O)c(C)n1-c1ccc(S(N)(=O)=O)cc1	-83.6	13.1µM	3.55µM	-
COc1ccccc1[C@@H]1C(c2cccc(C)c2)=NN(c2ccccc2)[C@H]1C(=O)N1CCOC1=O	0	13µM	0	10µM
COc1ccc2c(Cl)c(-c3nnc(SCC(N)=O)n3C)sc2c1	0	0	?	0
